Measurements published in PubChem BioAssay (NCI).
Compounds without any hit were thinned out: in the full panel of roughly 83,000, 20% have a hit.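 The endpoint reported here, percent growth, reads 100 for growth as untreated, 0 for no net growth and -100 for all cells dead.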 Unmarked numbers belong to inactive results. Calls of active or inactive are those of the source. Rule for the calls: active = growth percent below 10; inactive = the rest.

Legend:
Test in all cases: NCI-60 one-dose screen, 48 h (100 = growth as untreated, 0 = no growth, -100 = all killed)
Conditions in all cases: 10 µM unless noted
[1] = system: T-47D breast
[2] = system: BT-549 breast
[3] = system: MDA-MB-435 melanoma
[4] = system: SW-620 colon
[5] = system: MCF7 breast
[6] = system: HCT-116 colon
[7] = system: HCC-2998 colon
[8] = system: KM12 colon

`CC(=O)Oc1ccc(OC(C)=O)c2ccccc12` was tested, and the growth [1] was -49.6% (active), the growth [2] was 96.8% and the growth [3] was 95.8%. The growth [4] was 109%, the growth [5] was 57.3% and the growth [6] was 51.6%. The growth [7] was 103% and the growth [8] was 100%.

With `Cc1ccc(-c2nc(N3CCNCC3)c3oc(-c4ccc(C)cc4)nc3n2)cc1` the growth [1] was 37.3%, the growth [2] was 83.4% and the growth [3] was -77.1% (active). For the same compound, the growth [4] was -69.3% (active), the growth [5] was -73.1% (active) and the growth [6] was -39.4% (active). The growth [7] was 65.5% and the growth [8] was -81.9% (active).

With `N#Cc1cncc(-c2ccc3ncnc(Nc4cccc(Cl)c4)c3c2)c1` the growth [1] was 56.4%, the growth [2] was 69.7% and the growth [3] was 93.4%. The growth [4] was 97.6%, the growth [5] was 75.9% and the growth [6] was 36.6%. For the same compound, the growth [7] was 88.4% and the growth [8] was 90.2%.

`NS(=O)(=O)c1ccc(C(=O)NN2C(=O)c3c(Br)c(Br)c(Br)c(Br)c3C2=O)cc1` gave a growth [1] of 83.1%, a growth [2] of 106% and a growth [3] of 103%. It also gave a growth [4] of 101%, a growth [5] of 81.4% and a growth [6] of 99.7%. For the same compound, the growth [7] was 111% and the growth [8] was 97.5%.

For `C=C1C(=O)O[C@H]2[C@H]1CC/C(COC(=O)CSCSCC(=O)OC/C1=C/CC[C@@]3(C)O[C@H]3[C@H]3OC(=O)C(=C)[C@@H]3CC1)=C\CC[C@@]1(C)O[C@@H]21`, the growth [1] was 20.9%, the growth [2] was -5.92% (active) and the growth [3] was 26.6%. For the same compound, the growth [4] was -9.08% (active), the growth [5] was 16.7% and the growth [6] was -24% (active). It also gave a growth [7] of 16.5% and a growth [8] of 35.1%.

`CN(CCCNC(=O)CCOCCOCCOCCNC(=O)Cc1ccc2ccc3cccc4ccc1c2c34)CCCNc1cc(-c2ccc3ccccc3c2)nc2ccccc12` was tested, and the growth [1] was -80.9% (active), the growth [2] was -83.6% (active) and the growth [3] was -79.6% (active). The growth [4] was -79.6% (active), the growth [5] was -82.3% (active) and the growth [6] was -98.2% (active). The growth [7] was -87.4% (active) and the growth [8] was -86.6% (active).

For `COc1ccccc1N(C(C)=O)C1=C(Cl)C(=O)c2ccccc2C1=O`, the growth [1] was -33.1% (active), the growth [2] was -4.47% (active) and the growth [3] was -13.3% (active). The growth [4] was -65.2% (active), the growth [5] was 11.8% and the growth [6] was -29.1% (active). For the same compound, the growth [7] was 19.5% and the growth [8] was -11.4% (active).

Compound `N#C/C(=C\c1ccc(-c2cccc(C(F)(F)F)c2)o1)c1ccccc1` has a growth [1] of 35.6%, a growth [2] of 96.6% and a growth [3] of 99.1%. For the same compound, the growth [4] was 92.3%, the growth [5] was 25.7% and the growth [6] was 80.4%. The growth [7] was 100% and the growth [8] was 79.3%.

For `Nc1nc2c(c3ncccc13)C(c1cccc(Cl)c1)Cc1ncccc1-2` (configuration not stated), the growth [1] was 30.1%, the growth [2] was 38.7% and the growth [3] was -57.9% (active). For the same compound, the growth [4] was 23.1%, the growth [5] was 17.2% and the growth [6] was 24.4%. For the same compound, the growth [7] was 34.4% and the growth [8] was 19.4%.

With `CC1=C2[C@@H](CC1)[C@]1(C)O[C@@](c3ccccc3)(C[C@H]1OC(=O)CO)[C@H]2OC(=O)/C=C/c1ccccc1` the growth [1] was 65.2%, the growth [2] was 0.952% (active) and the growth [3] was -80.7% (active). For the same compound, the growth [4] was 104%, the growth [5] was 78.6% and the growth [6] was 86.2%. For the same compound, the growth [7] was 93.2% and the growth [8] was 88.4%.

In the case of `CC1(C)CC2=C3C=C[C@@H]4[C@@]5(C)CCC(=O)C(C)(C)[C@@H]5CC[C@@]4(C)[C@]3(C)CC[C@@]2(C(=O)O)C[C@H]1O`, the growth [1] is reported as 20.3%, the growth [2] is reported as 34.3% and the growth [3] is reported as 27.1%. For the same compound, the growth [4] was 32.9%, the growth [5] was 14.7% and the growth [6] was 0.846% (active). The growth [7] was 35.4% and the growth [8] was 27%.

Work on `CCOc1c(OC)cc2c(c1O)C(=O)N[C@@H]1[C@@H](O)[C@@H](O)[C@H](O)C[C@@H]21` yielded a growth [1] of 92.8%, a growth [2] of 99.6% and a growth [3] of 108%. The growth [4] was 107%, the growth [5] was 92.1% and the growth [6] was 104%. For the same compound, the growth [7] was 102% and the growth [8] was 104%.

`CCN1C(=O)N(CC)C2C1NC(=S)N2/N=C/c1ccc(C(F)(F)F)cc1` (configuration not stated) was tested, and the growth [1] was 74.7%, the growth [2] was 71% and the growth [3] was 4.45% (active). It also gave a growth [4] of 55.3%, a growth [5] of 33.2% and a growth [6] of 54.9%. For the same compound, the growth [7] was 74% and the growth [8] was 56%.

`Nc1ncnc2c1N=C(c1ccc3c(c1)OCO3)CC(c1cccc(Nc3ccnc4cc(C(F)(F)F)ccc34)c1)N2` (configuration not stated) showed a growth [1] of 87.5%, a growth [2] of 112% and a growth [3] of 92.6%. It also gave a growth [4] of 69.1%, a growth [5] of 36.6% and a growth [6] of 70.3%. The growth [7] was 90.6% and the growth [8] was 50.1%.

With `Cc1nn(-c2cc(NC3CCC(O)CC3)c3c(=O)[nH]c(CCC(F)(F)F)cc3c2)c2c1C(=O)CC(C)(C)C2` (configuration not stated) the growth [1] was 62.9%, the growth [2] was 43.8% and the growth [3] was 19.3%. The growth [4] was 24.1%, the growth [5] was 26.5% and the growth [6] was 38%. For the same compound, the growth [7] was 10.9% and the growth [8] was 23.4%.

`Fc1cccc(-c2ccc3c(c2)C2(CCNCC2)CN3)c1` was tested, and the growth [1] was 78.9%, the growth [2] was 93.1% and the growth [3] was 108%. For the same compound, the growth [4] was 106%, the growth [5] was 92.5% and the growth [6] was 94.3%. For the same compound, the growth [7] was 99.4% and the growth [8] was 102%.

With `C=C1CC[C@@H]2[C@](C)(COC(C)=O)[C@H](OC(C)=O)CC[C@@]2(C)[C@@H]1CC(Nc1ccc(S(=O)(=O)NC(C)=O)cc1)C1=CCOC1=O` (some centres not stated) the growth [1] was -3.67% (active), the growth [2] was -62.6% (active) and the growth [3] was -38.8% (active). The growth [4] was -65.6% (active), the growth [5] was -33.6% (active) and the growth [6] was -63.9% (active). For the same compound, the growth [7] was -12.7% (active) and the growth [8] was -34% (active).

For `COc1cccc(C(=O)NNc2nc(Cl)nc(Cl)n2)c1`, the growth [1] was 91.6%, the growth [2] was 103% and the growth [3] was 105%. For the same compound, the growth [4] was 107%, the growth [5] was 82.8% and the growth [6] was 108%. It also gave a growth [7] of 95.2% and a growth [8] of 105%.

`COc1ccc(C[n+]2c3ccccc3n3c4ccc(N)cc4ccc32)c(OC)c1OC` was tested, and the growth [1] was 5.52% (active), the growth [2] was 5.31% (active) and the growth [3] was 53.9%. For the same compound, the growth [4] was 82.1%, the growth [5] was 31.9% and the growth [6] was 71.9%. The growth [7] was 67.9% and the growth [8] was 19.9%.

`Cc1cccc(-c2nc(Nc3ccc4ncsc4c3)c3ccccc3n2)n1` was tested, and the growth [1] was 34.6%, the growth [2] was 87.9% and the growth [3] was 60.4%. The growth [4] was 79.8%, the growth [5] was 9.7% (active) and the growth [6] was 77.4%. The growth [7] was 116% and the growth [8] was 63.1%.

`COc1cc(OC)c2sc(-c3ccc(-n4cncc4-c4cc(OC)c(OC)c(OC)c4)cc3)nc2c1` showed a growth [1] of 32.4%, a growth [2] of 45.1% and a growth [3] of 35.2%. For the same compound, the growth [4] was 56.6%, the growth [5] was 49.8% and the growth [6] was 48.6%. The growth [7] was 95.3% and the growth [8] was 52.4%.

In the case of `CCN1C(=O)N(CC)C2C1NN=c1s/c(=C3\C(=O)N(CCC(C)C)c4ccccc43)c(=O)n12` (configuration not stated), the growth [1] is reported as 80.2%, the growth [2] is reported as 11.6% and the growth [3] is reported as -31.3% (active). The growth [4] was 31.7%, the growth [5] was 14.9% and the growth [6] was 10.6%. The growth [7] was 11.6% and the growth [8] was 17.6%.

Compound `COc1ccc(NC(=O)Nc2ccc(OCCCCCC(=O)NO)cc2)cc1` has a growth [1] of 107%, a growth [2] of 99.5% and a growth [3] of 94%. The growth [4] was 99.7%, the growth [5] was 98.3% and the growth [6] was 92.3%. The growth [7] was 110% and the growth [8] was 103%.

For `CCOC(=O)C(=Cc1ccc(-c2ccccc2)cc1)C(=O)OCC`, the growth [1] was 27.8%, the growth [2] was 30.7% and the growth [3] was 38.3%. For the same compound, the growth [4] was 10.8%, the growth [5] was 16.9% and the growth [6] was -10.1% (active). It also gave a growth [7] of 76.2% and a growth [8] of 36.6%.

For `COc1ccc(Oc2nc(Nc3ccc(N4CCOCC4)cc3)ncc2NC(=O)Nc2cc(OC)cc(OC)c2)cc1`, the growth [1] was 48.8%, the growth [2] was 12.5% and the growth [3] was 6.76% (active). For the same compound, the growth [4] was 19.6%, the growth [5] was 41.7% and the growth [6] was -55.5% (active). The growth [7] was 9.48% (active) and the growth [8] was 24%.

For `CC(C)N1C(=O)/C(=c2\sc3n(c2=O)C2C(NN=3)N(C)C(=O)N2C)c2ccccc21` (configuration not stated), the growth [1] was 64.8%, the growth [2] was 72.1% and the growth [3] was -21.2% (active). The growth [4] was 29.6%, the growth [5] was 21.4% and the growth [6] was 51.4%. The growth [7] was 78.8% and the growth [8] was 44.2%.

Compound `COc1cccc(/C=N/NC(=O)c2ccccc2N2CCCC2)c1O` has a growth [1] of 24.7%, a growth [2] of 17.8% and a growth [3] of 85.5%. The growth [4] was 45.3%, the growth [5] was 5.29% (active) and the growth [6] was 4.81% (active). The growth [7] was 51.8% and the growth [8] was 46.5%.

For `O=C(N=Nc1c(O)[nH]c2ccccc12)Nc1ccc(F)cc1`, the growth [1] was 66.2%, the growth [2] was 89.6% and the growth [3] was 98.3%. For the same compound, the growth [4] was 89.4%, the growth [5] was 71.3% and the growth [6] was 82%. It also gave a growth [7] of 100% and a growth [8] of 85.5%.

In the case of `COC(=O)CCC/C=C\C[C@H]1C=CC(=O)/C1=C/C[C@@H](O)C/C=C\CC(F)(F)F`, the growth [1] is reported as 2.7% (active), the growth [2] is reported as -18.3% (active) and the growth [3] is reported as 4.2% (active). The growth [4] was -36% (active), the growth [5] was 4.67% (active) and the growth [6] was -61.4% (active). For the same compound, the growth [7] was -68.7% (active) and the growth [8] was -31.7% (active).
